Assay results taken from PubChem BioAssay.
Calls of active or inactive are those of the source. Unless noted, no rule for the calls is given here.

What was measured:
[1] = compound effects on lung adenocarcinoma cell viability – A549, calcein-AM fluorescence, 48 h, basal, profiling panel (AID 1162); settings: higher = more signal; also: test concentration not given here
[2] = compound effects on differentiated 3T3-L1 adipocyte viability – cell-based, 3T3-L1 adipocytes, calcein-AM fluorescence, 48 h, basal, profiling panel (AID 1163); settings: 3T3-L1 adipocytes viability, higher = more signal; also: test concentration not given here
[3] = compound effects on hepatocellular carcinoma cell viability – HepG2, calcein-AM fluorescence, 48 h, basal, profiling panel (AID 1164); settings: higher = more signal; also: test concentration not given here
[4] = compound effects on multiple myeloma cell viability – MM1S, calcein-AM fluorescence, 48 h, basal, profiling panel (AID 1165); settings: higher = more signal;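 also: viability of MM1S multiple myeloma cells under basal unstimulated conditions; test concentration not given here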
[5] = calcein-AM signal in unstimulated myeloma cells – cell-based, calcein-AM fluorescence, 48 h, PK04 Diversity Set, profiling panel (AID 1166); settings: RPMI8226 myeloma viability, higher = more signal;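 also: cells grown under basal conditions without added stimulus; test concentration not given here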
[6] = JC-1 mitochondrial signal, unstimulated HepG2 cells – cell-based, JC-1 fluorescence, 24 h, 100 nL compound, profiling panel (AID 1167); settings: HepG2 mitochondrial potential, higher = more signal; also: test concentration not given here
[7] = JC-1 mitochondrial signal, unstimulated adipocytes – cell-based, JC-1 fluorescence, 3T3-L1 adipocytes, 24 h, 100 nL compound, profiling panel (AID 1168); settings: JC-1 mitochondrial fluorescence, higher = more signal, called active from +8 up or from −8 down; also: test concentration not given here
[8] = JC-1 mitochondrial signal, unstimulated myeloma cells – cell-based, JC-1 fluorescence, RPMI8226, 24 h, 100 nL compound, profiling panel (AID 1169); settings: JC-1 mitochondrial potential fluorescence, higher = more signal; also: test concentration not given here
[9] = JC-1 mitochondrial signal, unstimulated MM1S myeloma – cell-based, JC-1 fluorescence, 24 h, 100 nL compound, profiling panel (AID 1170); settings: MM1S mitochondrial potential, higher = more signal; also: test concentration not given here
[10] = resazurin metabolic signal in A549 cells – cell-based, resazurin fluorescence, 24 h, PK04 Diversity Set, profiling panel (AID 1171); settings: A549 viability, higher = more signal, called active from +8 up or from −8 down; also: test concentration not given here
[11] = resazurin metabolic signal in HepG2 cells – cell-based, resazurin fluorescence, 24 h, PK04 Diversity Set, profiling panel (AID 1172); settings: HepG2 viability, higher = more signal; also: test concentration not given here
[12] = budding yeast growth changes without added modifier – OD600, strain BY4716, 24 h, basal condition, primary screen (AID 1173); settings: S. cerevisiae BY4716 growth, OD600, 24 h; higher = more signal, called active from +8 up or from −8 down
[13] = viability profiling in MM1S myeloma cells – cell-based, resazurin fluorescence, basal, 24 h, PK04 Diversity Set, profiling panel (AID 1174); settings: higher = more signal, called active from +8 up or from −8 down; also: test concentration not given here
[14] = biological target: Dihydroorotate dehydrogenase (quinone), mitochondrial (Plasmodium falciparum (isolate 3D7)) (UniProt Q08210); assay: inhibition of P. falciparum DHODH – biochemical, C-terminal His tag, absorbance 600 nm, primary screen (AID 1175); settings: PfDHODH enzyme, DCIP absorbance 600 nm; higher = more signal, called active from +8 up or from −8 down;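 also: recombinant parasite enzyme with a five histidine tag at its C terminus; test concentration not given here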
Chain of Dihydroorotate dehydrogenase (quinone), mitochondrial (Plasmodium falciparum (isolate 3D7)) (Q08210 whole entry, looked up): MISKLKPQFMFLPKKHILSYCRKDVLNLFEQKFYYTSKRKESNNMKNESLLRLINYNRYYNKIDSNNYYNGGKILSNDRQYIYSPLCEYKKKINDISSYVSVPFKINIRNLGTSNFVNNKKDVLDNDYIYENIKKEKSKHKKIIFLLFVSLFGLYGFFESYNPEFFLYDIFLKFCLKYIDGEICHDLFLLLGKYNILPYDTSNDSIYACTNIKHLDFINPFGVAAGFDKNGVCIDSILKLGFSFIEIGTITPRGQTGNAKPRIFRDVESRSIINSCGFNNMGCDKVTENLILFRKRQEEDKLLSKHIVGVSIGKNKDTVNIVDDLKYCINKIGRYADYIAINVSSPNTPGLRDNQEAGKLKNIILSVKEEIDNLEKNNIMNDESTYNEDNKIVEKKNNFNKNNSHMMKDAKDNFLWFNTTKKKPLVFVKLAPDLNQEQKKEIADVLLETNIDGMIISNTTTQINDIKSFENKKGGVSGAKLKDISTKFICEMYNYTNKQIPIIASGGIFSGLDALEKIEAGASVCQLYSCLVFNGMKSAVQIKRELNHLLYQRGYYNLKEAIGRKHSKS

[15] = inhibition of PAO1 biofilm formation – strain PAO1, LB-PBS medium, absorbance 600 nm, primary screen (AID 1176); also: test concentration not given here; settings: P. aeruginosa PAO1 growth/biofilm, A600, 12 h; higher = more signal
[16] = growth modulation of vineyard yeast isolate – strain RM11-1a, OD600, basal, 24 h, primary screen (AID 1177);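 also: cultures grown under basal conditions with no added stressor; test concentration not given here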; settings: S. cerevisiae RM11-1a growth, OD600, 24 h; higher = more signal, called active from +8 up or from −8 down
[17] = growth of efflux-deficient E. coli DRC39 – strain DRC39, OD650, 24 h, E. coli filamentation inducers, primary screen (AID 1178);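 also: growth measured as culture turbidity by optical density at 650 nm; test concentration not given here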; settings: E. coli DRC39 acrAB, higher = more signal, called active from +8 up or from −8 down
[18] = growth of efflux-deficient E. coli DRC39 – strain DRC39, OD650, 48 h, E. coli filamentation inducers, primary screen (AID 1179);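 also: screen aims at cell division blockers that make cells filament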; settings: E. coli DRC39 delta-acrAB growth, higher = more signal, called active from +8 up or from −8 down
[19] = viability profiling in RPMI8226 myeloma cells – cell-based, resazurin fluorescence, basal, 24 h, PK04 Diversity Set, profiling panel (AID 1180); settings: higher = more signal;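 also: RPMI8826 multiple myeloma cell line at 5000 cells per well; test concentration not given here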
[20] = biological target: E3 ubiquitin-protein ligase XIAP (Homo sapiens) (UniProt P98170); assay: small molecules binding XIAP protein – biophysical, small-molecule microarray, fluorescence 635 nm, primary screen (AID 1181); settings: higher = more signal;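 also: score merges 667 nm emission and signal to noise over triplicate slides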
Chain of E3 ubiquitin-protein ligase XIAP (Homo sapiens) (P98170 whole entry, looked up): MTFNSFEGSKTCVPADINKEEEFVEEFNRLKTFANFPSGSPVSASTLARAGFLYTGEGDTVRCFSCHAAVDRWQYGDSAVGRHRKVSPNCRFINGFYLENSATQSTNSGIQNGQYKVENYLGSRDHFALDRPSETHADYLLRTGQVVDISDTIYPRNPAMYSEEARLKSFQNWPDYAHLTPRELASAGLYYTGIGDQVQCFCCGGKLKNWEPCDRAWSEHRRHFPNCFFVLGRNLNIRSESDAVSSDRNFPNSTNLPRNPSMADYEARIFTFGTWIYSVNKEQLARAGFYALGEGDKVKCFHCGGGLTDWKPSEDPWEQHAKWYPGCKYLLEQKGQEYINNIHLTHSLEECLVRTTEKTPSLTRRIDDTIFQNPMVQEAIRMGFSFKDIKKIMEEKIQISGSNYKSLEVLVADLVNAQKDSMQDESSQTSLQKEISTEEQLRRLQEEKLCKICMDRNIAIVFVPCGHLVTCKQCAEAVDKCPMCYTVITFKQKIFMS

Compound	z-score [1]	z-score [2]	z-score [3]	z-score [4]	z-score [5]	z-score [6]	z-score [7]	z-score [8]	z-score [9]	z-score [10]	z-score [11]	z-score [12]	z-score [13]	composite z-score [14]	z-score [15]	z-score [16]	z-score [17]	z-score [18]	z-score [19]	composite z-score [20]
C=CC[C@]1(C(=O)O)N=C(c2ccc(OCCCO)cc2)O[C@H]1c1ccccc1CN=[N+]=[N-]	1.32	-1.06	0.243	0.869	0.293	-0.131	0.0284 (inactive)	-0.57	-0.587	-0.506 (inactive)	0.13	-0.518 (inactive)	-2.6 (inactive)	0.381 (inactive)	-0.555 (inactive)	0.363 (inactive)	0.104 (inactive)	0.619 (inactive)	-0.728	0.117
COCCOC(=O)N1C(=O)[C@@]2(c3cc(C#CCCO)ccc31)[C@H](C(=O)NC[C@H](O)c1ccccc1)[C@H]1C(=O)O[C@H](c3ccccc3)[C@H](c3ccccc3)N1[C@@H]2c1ccc(OCCO)cc1	-0.339	1.22	-0.981	-0.97	-0.304	-1.25	0.623 (inactive)	-0.8	-0.904	1.21 (inactive)	0.76	0.757 (inactive)	0.857 (inactive)	-0.689 (inactive)	1.75 (inactive)	1.21 (inactive)	0.696 (inactive)	-0.567 (inactive)	1.43	0.275
COCCOC(=O)N1C(=O)[C@@]2(c3ccccc31)[C@H](c1ccc(O)cc1)N1[C@H](c3ccccc3)[C@H](c3ccccc3)OC(=O)[C@H]1[C@@H]2C(N)=O	0.357	0.502	1.75	0.936	0.395	-0.815	0.76 (inactive)	0.296	-0.971	-0.83 (inactive)	-0.701	0.652 (inactive)	-0.916 (inactive)	-0.766 (inactive)	0.125 (inactive)	0.623 (inactive)	0.596 (inactive)	0.687 (inactive)	-1.01	0.0228
[N-]=[N+]=NCc1ccccc1C[C@]1(C(=O)NCCN2CCOCC2)N=C(c2ccc(OCCCO)cc2)O[C@H]1c1ccccc1CN=[N+]=[N-]	0.0783	1.99	0.356	-2.14	-3.34	1.27	-0.492 (inactive)	-0.784	-1.65	-0.403 (inactive)	0.0176	-2.56 (inactive)	0.836 (inactive)	1.31 (inactive)	0.428 (inactive)	-1.95 (inactive)	1.93 (inactive)	0.844 (inactive)	0.0688	0.0871
CC(C)NC(=O)[C@@H]1c2ccccc2C(=O)N(C2CCCCC2)[C@H]1c1ccc(CO)cc1	0.699	-0.209	0.581	-0.594	-2.04	1.54	-0.656 (inactive)	-0.811	0.103	1.08 (inactive)	-0.208	-0.63 (inactive)	-0.569 (inactive)	-0.131 (inactive)	0.36 (inactive)	0.052 (inactive)	0.126 (inactive)	-0.0549 (inactive)	-0.374	0.0124
O=C(CS)NCCCCCNC(=O)[C@H]1C[C@H]2C(=O)N[C@@H](Cc3ccccc3)C(=O)N2[C@H]1c1cccc(OCCO)c1	0.917	-0.0063	0.585	0.898	-0.156	1.3	-0.0668 (inactive)	-0.736	-0.256	0.363 (inactive)	0.219	-0.525 (inactive)	0.782 (inactive)	0.761 (inactive)	0.932 (inactive)	-0.572 (inactive)	1.94 (inactive)	1.68 (inactive)	0.889	0.0585
COC(=O)C(CC#Cc1ccc2c(c1)[C@]1(C(=O)N2)[C@H](C(=O)N2CCCCCCC2)[C@H]2C(=O)O[C@H](c3ccccc3)[C@H](c3ccccc3)N2[C@@H]1c1ccccc1OCCO)C(=O)OC	-0.65	0.091	0.491	-0.216	-0.421	0.0896	1.09 (inactive)	-0.835	-1.33	0.901 (inactive)	-0.198	0.946 (inactive)	-0.0924 (inactive)	-4.91 (inactive)	1.22 (inactive)	0.0478 (inactive)	-1.19 (inactive)	-0.513 (inactive)	0.218	2.41
CCOC1=C2C(c3ccc(C)cc3)N(S(=O)(=O)c3ccc(C)cc3)CC2n2c(=O)n(-c3ccccc3)c(=O)n2C1 (stereo not given)	-0.943	-0.334	-0.422	-0.255	-0.546	1.53	0.497 (inactive)	0.709	-1.03	-0.629 (inactive)	-0.994	1.21 (inactive)	-0.932 (inactive)	-2.05 (inactive)	-0.172 (inactive)	0.135 (inactive)	-0.15 (inactive)	0.717 (inactive)	-0.774	0.199
CN(C)CCCC[C@@H]1NC(=O)[C@@H]2C[C@H](C(=O)NCc3ccc(F)cc3)[C@H](c3cccc(OCCO)c3)N2C1=O	0.514	-0.0506	0.554	0.731	1.02	2.08	0.544 (inactive)	0.46	-0.749	-0.158 (inactive)	-0.487	-0.889 (inactive)	0.0458 (inactive)	-0.366 (inactive)	0.199 (inactive)	-0.889 (inactive)	0.797 (inactive)	0.83 (inactive)	0.293	0.0808
